About 1,400 (0.41%) of roughly 340,000 compounds were called active.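 Rule for the calls: active = response above a set limit, near 3 SD of response in nonfluorescent compounds (cut at about 42% in these data); inactive = the rest.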 What follows is part of a selection rich in actives, with near analogues and random picks from the rest.
What follows are compounds tested against Beta-2 adrenergic receptor (Homo sapiens) (UniProt P07550) (assay: agonist-induced loss of surface beta2AR – cell-based, FAP fluorogen, flow cytometry, primary screen (AID 504454)). Conditions: Am2.2-beta2AR cells, FAP receptor internalization, active compounds read high, concentration not given here.
Sequence of Beta-2 adrenergic receptor (Homo sapiens) (P07550 whole entry, looked up): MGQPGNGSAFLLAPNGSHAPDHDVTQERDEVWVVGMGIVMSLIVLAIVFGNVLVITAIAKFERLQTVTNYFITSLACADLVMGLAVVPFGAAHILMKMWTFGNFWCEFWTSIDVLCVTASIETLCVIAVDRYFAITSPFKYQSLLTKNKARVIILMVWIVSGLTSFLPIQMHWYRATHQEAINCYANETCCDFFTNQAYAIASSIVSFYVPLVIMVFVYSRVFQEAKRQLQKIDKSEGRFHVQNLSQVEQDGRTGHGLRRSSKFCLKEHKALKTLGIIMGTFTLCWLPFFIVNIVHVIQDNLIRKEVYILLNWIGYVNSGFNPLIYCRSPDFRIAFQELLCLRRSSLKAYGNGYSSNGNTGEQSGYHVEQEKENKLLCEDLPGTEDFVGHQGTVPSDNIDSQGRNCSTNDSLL

Compound	response
C[C@]12CCC3C(CC[C@H]4[C@H](O)[C@H](O)CC[C@]34C)C1CCC2=O (stereo not given in full)	0.88% (inactive)
CCc1ccc(OCC(=O)N2CCN(CC(=O)Nc3ccccc3Cl)CC2)cc1	1.84% (inactive)
COc1ccc(C(=O)CC2C(=O)N(C)C(=O)N(C)C2=O)cc1	8.45% (inactive)
CCCC(C)n1[nH]c(=O)c2c1NC(=O)CSC2c1ccc(OC)c(OC)c1 (stereo not given)	-2.18% (inactive)
CCN(N=Nc1nonc1OC)c1nonc1OC	-1.92% (inactive)
Cc1c(Oc2cc(NN3CCCCC3)c([N+](=O)[O-])cc2[N+](=O)[O-])cccc1[N+](=O)[O-]	-2.15% (inactive)
O=C(N/N=C/c1c(O)n(C2CC2)c(=S)[nH]c1=O)c1ccccc1Cl	-2.3% (inactive)
COc1ccc(N2C(=O)/C(=C/c3ccco3)C(=O)NC2=S)cc1	11.6% (inactive)
CCC(=O)c1ccc(OCC(=O)N2CCN(CC(=O)Nc3ccc(C)cc3)CC2)cc1	80.6% (active)
CCC(=O)CC(c1ccc([N+](=O)[O-])cc1)c1c(O)c2ccccc2oc1=O (stereo not given)	8.6% (inactive)
CN1CCC[C@@H]1CCO[C@](C)(c1ccccc1)c1ccc(Cl)cc1	7.46% (inactive)
O=C1NC(=O)N(Cc2ccco2)C(=O)/C1=C\c1ccc(-c2ccc(F)cc2)o1	47.3% (active)
Cc1ccc2c(c1)C1CN(C)CCC1N2C(=O)Cn1nnc(-c2ccccc2F)n1 (stereo not given)	3.52% (inactive)
NC(=O)Nc1cccc(C(F)(F)F)c1	-1.13% (inactive)
O=C1NC(=O)N(CCc2ccc(F)cc2)C(=O)/C1=C/C=C/c1ccccc1	18.2% (inactive)
O=C(N/N=C/c1c(O)n(C2CC2)c(=S)[nH]c1=O)c1ccccc1	88.2% (active)
O=C(N/N=C/c1c(O)n(Cc2ccccc2)c(=O)[nH]c1=O)c1ccccc1	-4.99% (inactive)
O=C1NC(=O)C(CCc2ccccn2)(Cc2cccc(Cl)c2Cl)C(=O)N1c1ccc(Br)cc1 (stereo not given)	51.1% (active)
Cc1ccc(N2C(=O)NC(=O)C(CCc3ccncc3)(Cc3cccc(Cl)c3Cl)C2=O)cc1 (stereo not given)	-11.4% (inactive)
Cc1ccc(C(C)C)c(OCC(=O)N2CCN(CC(=O)N3CCOCC3)CC2)c1	1.49% (inactive)
